# S1P2 antag: S1P2 (human) receptor antagonism; O95136; cell-based S1P2 antagonist assay, inhibition at 5 uM; inhibition, % at 5 µM; 97,000 compounds, 0.21% hits; in the data active = inhibition above about 45%;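 also: CRE beta-lactamase reporter cells expressing human S1P2 stimulated with S1P; 0% = agonist at EC80 alone and 100% = agonist plus reference antagonist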
# GALR2 blocker: antagonists of human galanin receptor 2 (GALR2); O43603; GALR2-expressing cells, antagonist mode; inhibition, % at 4 µM; 140,000 compounds, 0.39% hits; AID 828; in the data active = inhibition above about 27%;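 also: cells stimulated with galanin 1-16 at roughly its EC80; 0% = agonist challenge control and 100% = basal control without agonist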
# Target sequence (O43603 whole entry, looked up): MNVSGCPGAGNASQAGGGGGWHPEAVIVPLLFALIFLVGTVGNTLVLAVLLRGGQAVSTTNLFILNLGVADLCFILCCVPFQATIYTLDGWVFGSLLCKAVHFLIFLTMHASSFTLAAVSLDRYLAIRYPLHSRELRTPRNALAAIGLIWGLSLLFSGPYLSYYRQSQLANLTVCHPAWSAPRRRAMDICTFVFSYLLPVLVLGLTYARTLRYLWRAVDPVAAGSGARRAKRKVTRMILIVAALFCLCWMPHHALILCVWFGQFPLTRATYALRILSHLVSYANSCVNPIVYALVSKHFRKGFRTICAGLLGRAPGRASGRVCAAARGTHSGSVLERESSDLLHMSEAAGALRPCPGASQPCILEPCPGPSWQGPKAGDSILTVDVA
# S1P2 ag: S1P2 (human) receptor agonism | O95136 | S1P2-expressing cell line, agonist reporter read-out | activation, % at 4.5 µM | 97,000 compounds, 0.46% hits; in the data active = activation above about 16%;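 also: 0% = vehicle low control and 100% = maximal reference agonist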
# GALR2 agonist: activates the human galanin receptor 2 | AID 803 | GALR2-expressing cells, agonist activation read-out | activation, % (no concentration beside the values) | 140,000 compounds, 0.48% hits; in the data active = activation above about 5%, passing the limit was not always enough;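 also: 0% = vehicle buffer wells and 100% = reference agonist at full effect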
# GALR2 agon conf: GALR2 (human) agonism confirmed; shares compounds with GALR2 agonist; GALR2-expressing cells, agonist activation; activation, % at 5.6 µM; 460 compounds, 10% hits; AID 864; in the data active = activation above about 8.4%;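 also: 0% = buffer-only vehicle wells and 100% = full reference agonist response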
# BLA act counter: counter-screen for GALR2 agonists: beta-lactamase reporter activators; shares compounds with GALR2 agonist; CHO NFAT-bla reporter, beta-lactamase FRET activation; activation, % at 5.6 µM; 460 compounds, 10% hits; AID 865;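 active = activation above the screen-wide mean activation plus 3 SD, cut at about 8% in these data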;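 also: 0% = DMSO with PBS wells and 100% = thapsigargin positive control wells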
# The depositor's hits bear a star; x = no result given. A selection: hits, their analogues and other compounds. The true share with any hit is near 1.2%.
SMILES,S1P2 antag,GALR2 blocker,S1P2 ag,GALR2 agonist,others
Nc1c(-c2cccc(Cl)c2)cnn1-c1cccc(C(F)(F)F)c1,-4,-4,3,0,
N#CC1=C(N)SC(N)=C(C#N)C1CCC1CCCCC1,-10,-8,1,0,
CCOC(=O)C1=C(C)N=C2SC(C(=O)OC)=CC(=O)N2C1c1ccc(F)cc1 (stereo unspecified),8,7,-9,9,GALR2 agon conf=-1;BLA act counter=-1
CCOC(=O)c1ccc(-c2ccc(/C=C(\C#N)C(=O)NCc3cccs3)o2)cc1,x,0,x,9.3*,GALR2 agon conf=9.4*;BLA act counter=8.7*
COc1cc(C(=O)O/N=C2/C=C(C)C(=O)C=C2C)cc(OC)c1OC,x,-4,x,1,
COC(=O)c1ccc2c(c1)C(C)(C)C(/C=C/c1ccccc1O)=[N+]2C,32,17,5,13*,GALR2 agon conf=-2;BLA act counter=-7
O=C(c1ccc(F)cc1)C(CN1CCOCC1)c1ccccc1 (stereo unspecified),28,32*,-13,-1,
Cc1cc(C)nc(/N=C(\N)N2CCCCCC2)n1,x,-6,x,17*,GALR2 agon conf=-1;BLA act counter=-3
O=C(Nc1cccc2ncccc12)C12CC3CC(CC(C3)C1)C2,-9,-14,-4,0,
O=C(CCn1c(=S)[nH]c2cc3c(cc2c1=O)OCO3)N1CCc2ccccc2C1,-3,-6,-3,-2,
COc1ccc(N(CC(=O)NCc2cccs2)S(=O)(=O)c2c(C)nn(C)c2C)cc1,-16,-4,-2,17*,GALR2 agon conf=0;BLA act counter=-1
Brc1ccc2[nH]c3c(N4CCc5ccccc5C4)ncnc3c2c1,33,14,3,-2,
CCOC(=O)N1CCN(C(=O)C2CCN(S(=O)(=O)c3c(C)cc(C)cc3C)CC2)CC1,6,0,-2,18*,GALR2 agon conf=-1;BLA act counter=-3
NS(=O)(=O)c1ccc(N2N=C(c3ccccc3)CC2c2ccc(F)cc2)cc1 (stereo unspecified),-6,-10,5,20*,GALR2 agon conf=5;BLA act counter=11*
CCn1c(N)c(C(=O)NCC2CCCO2)sc1=S (stereo unspecified),1,10,-3,-3,
CCCCNC(=O)COC(=O)c1cc(C)nc2ccccc12,-2,-7,-3,-1,
CN(C)/C=C(\C=N\OCc1ccc(Cl)cc1Cl)C(=O)Nc1ccc(Cl)c(Cl)c1,12,3,-5,-2,
Cn1nccc1C(=O)Nn1cnnc1,7,-6,-6,20*,GALR2 agon conf=0;BLA act counter=0
CCC(=O)c1ccc(N2CCN(C(=O)COc3ccc(F)cc3)CC2)c(F)c1,10,4,-5,0,
CC1=C(C)C(=O)N(c2ccccn2)C1=O,19,2,-12,1,
O=C(/C=C/c1cccnc1)c1ccc(NC(=O)c2cccc(Br)c2)cc1,8,-5,-4,-2,
COC(=O)/C(=C/Nc1ccccc1)[N+](=O)[O-],14,8,-4,-2,
COc1cc2c(cc1OC)C1=C(C#N)CN(C3CCCCC3)CN1CC2,-49,-1,20*,-1,
CCCCOC(=O)C(C#N)c1nc2ccccc2nc1N1CCOCC1 (stereo unspecified),-11,4,-3,-2,
COC(=O)c1ccc(-n2nnnc2SC)cc1,9,12,-5,15*,GALR2 agon conf=0;BLA act counter=2
SMILES,S1P2 antag,GALR2 blocker,S1P2 ag,GALR2 agonist,others
Cn1c(=O)[nH]c(=O)c2c1nc(N1CCNCC1)n2Cc1cccc2ccccc12,-6,5,-4,15*,GALR2 agon conf=0;BLA act counter=-1
Cc1cccc(-n2c(SCc3cc(=O)n4ccsc4n3)nc3ccccc32)c1,-42,0,26*,1,
Fc1ccc(NCc2cccnc2)cc1,-22,-14,4,36*,GALR2 agon conf=-1;BLA act counter=-1
N#Cc1c(NCCN)nc(-c2ccco2)c2c1CCCC2,-47,-12,20*,6,
N#C/C(=C\c1c(N2CCCCC2)nc2ccccn2c1=O)C(=O)NC1CCS(=O)(=O)C1 (stereo unspecified),x,-6,x,13*,GALR2 agon conf=0;BLA act counter=0
c1ccc(NCc2cccnc2)cc1,7,16,-6,-2,
CCC(c1nnnn1C(C)(C)C)N(Cc1cccs1)Cc1cc2cc(C)c(C)cc2n2nnnc12 (stereo unspecified),-10,-8,1,-2,
O=C(CC1CCCC1)Nc1ccc2c(c1)CCC2,-3,2,-7,-4,
COc1ccc(C(=O)N=C2CCC(C#N)=C3c4cc(OC)c(OC)cc4CCN23)cc1,x,14,x,3,
CCCCCCc1cc2cc(S(=O)(=O)c3ccc(F)cc3)c(=O)oc2cc1O,x,-3,x,14*,GALR2 agon conf=16*;BLA act counter=41*
O=C(Nc1nccs1)c1cc2c(s1)-c1ccccc1OC2,-9,14,4,8,
CCn1cc(CNC(=O)CCSc2nc(-c3ccco3)cc(C(F)(F)F)n2)cn1,0,4,-4,-1,
O=C(N/N=C/c1cc(Cl)cc([N+](=O)[O-])c1O)NC12CC3CC(CC(C3)C1)C2,x,0,x,21*,GALR2 agon conf=-1;BLA act counter=-3
COCc1nnc(NC(=O)C(C)C)s1,-9,-1,3,136*,GALR2 agon conf=-1;BLA act counter=0
CCOc1cccc(Nc2cc3n(c(=O)n2)CCc2cc(OC)c(OC)cc2-3)c1,-48,10,29*,0,
CCOC(=O)c1cc(CC)sc1NC(=O)c1cc(OC)c(OC)c(OC)c1,-69,-6,16*,-1,
CC(C)(C)C(=O)NC(=S)Nc1cc(C(F)(F)F)ccc1N1CCOCC1,-47,0,3,8,GALR2 agon conf=0;BLA act counter=3
O=C(/C=C/c1ccc(Cl)c([N+](=O)[O-])c1)Nc1cccc(NC(=O)c2ccco2)c1,x,6,x,-2,
c1cncc(-c2nc(NCC3COc4ccccc4O3)c3ccccc3n2)c1 (stereo unspecified),-7,5,4,-1,
O=C(CN1CCN(S(=O)(=O)c2ccc3ccccc3c2)CC1)Nc1ccc2c(c1)CCC2,x,-2,x,-1,
Cc1cc(C)n2cc(CSc3nnnn3-c3ccc(Cl)cc3)nc2n1,-5,6,106*,-1,
COc1cccc(Oc2nnnn2-c2ccccc2)c1,-18,0,-2,-2,
Nc1c(C(=O)NCc2ccccc2)c2nc3ccccc3nc2n1CCCN1CCOCC1,x,-16,x,16*,GALR2 agon conf=11*;BLA act counter=23*
NC(=O)CCNC(=O)c1ccc(Cl)cc1,25,-8,44*,-2,
N#CCSc1nnc(-c2ccccc2)c(-c2ccccc2)n1,-19,-8,16*,-2,
SMILES,S1P2 antag,GALR2 blocker,S1P2 ag,GALR2 agonist,others
O=C(Cn1c2ccccc2c(=O)c2ccccc21)Nc1ccccc1F,x,0,x,15*,GALR2 agon conf=3;BLA act counter=8
Cc1cccc2cc3c(NC(=O)c4ccccn4)nn(C)c3nc12,-6,16,14,8,GALR2 agon conf=3;BLA act counter=7
COC(=O)CCC(=O)Nc1nnc(C(F)(F)F)s1,-6,-4,-3,144*,GALR2 agon conf=-1;BLA act counter=-1
CCOC(=O)c1c(C)n(C)c2cc(-c3cccc(C(F)(F)F)c3)c(O)cc12,x,6,x,0,
Cc1cc2c(cc1C)C(c1ccccc1Br)CC(=O)N2 (stereo unspecified),x,-10,x,21*,GALR2 agon conf=0;BLA act counter=-3
CN(C)S(=O)(=O)c1cccc(-c2nn(-c3ccccc3)cc2/C=C(\C#N)c2nc3ccccc3[nH]2)c1,x,-7,x,7.3*,
COc1ccc(CC2(C)OC(c3ccc(Cl)cc3)=NN2C(C)=O)cc1 (stereo unspecified),x,-5,x,-1,

# Screening data from PubChem.
